# Assay results as given in publication PMC4552634, “A New Set of Chemical Starting Points with Plasmodium falciparum Transmission-Blocking Potential for Antimalarial Drug Discovery” (PLoS ONE, 2015).
# Where two headings read alike, the source gives them in different places. Among all 13,000 compounds or so, about 3,200 (25%) showed an effect of 50% or more. This is one part of the list.
# Test system: P. falciparum stage V gametocytes
# Design: BacTiter-Glo ATP luminescence viability of purified stage V gametocytes in 384-well plates, per cent inhibition versus DMSO
# Details: 48 h, 5 µM, inhibitor
smiles,measurement,setting,value
CN1CCCN(Cc2cccc(-c3ccc(CNC(=O)c4cccc(Cl)c4)c(F)c3)c2)CC1 [TCMDC-133370],% Inhibition,,8.787%
COC(=O)c1ccc(OCC(O)CO)cc1O (stereo not shown) [TCMDC-123463],% Inhibition,,4.056%
CN1CCN(Cc2nc(-c3ccc4c(Nc5ccc(Oc6ccccc6)cc5)ccnc4c3)cs2)CC1 [TCMDC-138409],% Inhibition,,54.56%
O=S(=O)(c1cc(Cl)c(Cl)cc1Cl)N1CCCCC(c2ccc(C(F)(F)F)cc2)=N1 [TCMDC-134542],% Inhibition,,-0.152%
Cc1cccc2[nH]c(-c3cccc(-c4cccc(NC(=O)CNC(=O)c5ccc(O)cc5)c4)c3)nc12 [TCMDC-136818],% Inhibition,,-5.376%
COc1ccc2nc3cc(Cl)ccc3c(NCCN3CCN(C)CC3)c2c1 [TCMDC-137476],% Inhibition,,105%
O=C(Nc1cccc(-c2cccc(-c3nc4ccccc4[nH]3)c2)c1)NC1CC1c1ccccc1 (stereo not shown) [TCMDC-133256],% Inhibition,% Inhibition,3.053%
Cc1cccc(C)c1CNc1ccnc2ccccc12 [TCMDC-132169],% Inhibition,,-38.56%
COc1ccc(CCn2c(=N)c(C(=O)NCc3cccnc3)cc3c(=O)n4cccc(C)c4nc32)cc1 [TCMDC-124470],% Inhibition,,92%
CC(C)(C)C(=O)Nc1c(-c2cc(=O)oc3cc4c(cc23)CCC4)oc2ccccc12 [TCMDC-125081],% Inhibition,,76.3%
Cc1ccc(C)c(NC(=O)Nc2ccc(Nc3nc(C)cc(N4CCOCC4)n3)cc2)c1 [TCMDC-124751],% Inhibition,,3.565%
COc1ccc2c(c1)[nH]c1c(/C=C/c3ccc([N+](=O)[O-])cc3)nccc12 [TCMDC-125486],% Inhibition,,8.204%
Cc1cc(Nc2nc(Nc3cccc(Cl)c3)nc3ccccc23)n[nH]1 [TCMDC-134695],% Inhibition,,12.71%
O=C(/C=C/c1ccc(Cl)c(Cl)c1)NCCCCCN1CCC(NC(=O)Nc2cc(F)cc(F)c2)CC1 [TCMDC-135715],% Inhibition,,-53.24%
CC1CN(S(=O)(=O)c2ccc(NC(=O)c3cc(-c4ccccc4O)n[nH]3)cc2)CC(C)O1 (stereo not shown) [TCMDC-125195],% Inhibition,,7.357%
O=C(Nc1ccc(CCNC2=NCCN2)cc1)Nc1ccc(CCNC2=NCCN2)cc1 [TCMDC-137205],% Inhibition,,10.33%
COc1ccc2ncc(F)c(CCN3CCC(CNC(=O)C(=O)c4c[nH]c5ccccc45)CC3)c2n1 [TCMDC-135874],% Inhibition,,3.215%
Cc1cc(C(F)(F)F)cc(-n2ncc(-c3ccc(C(=O)NCCNCc4ccccc4)cc3)c2N)n1 [TCMDC-136659],% Inhibition,,-53.07%
CCOC(=O)CC[C@H](NC(=O)c1ccc(NS(=O)(=O)c2ccc(-c3cnc(N)[nH]c3=O)cc2)cc1)C(=O)OCC [TCMDC-137679],% Inhibition,,3.183%
Cc1nn(C2CCS(=O)(=O)C2)c(C)c1C1Nc2ccccc2C(=O)N1Cc1ccc2c(c1)OCO2 (stereo not shown) [TCMDC-125241],% Inhibition,,62.63%
COc1cccc(-c2nn(C)c3sc(C(=O)NCCN(C)Cc4ccccc4)cc23)c1 [TCMDC-123583],% Inhibition,,-8.796%
CC(C)Cc1cn(-c2nc(-c3nc4ccccc4[nH]3)cs2)c2cc(Cl)ccc12 [TCMDC-132300],% Inhibition,,-85.76%
COc1cc2nc(N3CCC(CNC(=O)c4cccc5cccnc45)CC3)nc(N)c2cc1OC [TCMDC-138181],% Inhibition,,14.63%
COc1ccc2nc(Nc3nc4ccncc4[nH]3)sc2c1 [TCMDC-131950],% Inhibition,,20.19%
CN=C(NC)c1cccc(NC(=O)C=Cc2ccc(C=CC(=O)Nc3cccc(C(=NC)NC)c3)cc2)c1 [TCMDC-137213],% Inhibition,,18.83%
Cc1cc(C)cc(CC(=O)N2CCC(n3c(C)nc4ccc(C)cc43)CC2)c1 [TCMDC-124789],% Inhibition,,80.51%
COc1ccc(Oc2cnc(N)nc2N)c(C(C)C)c1 [TCMDC-132471],% Inhibition,,-12.02%
CCCNC(=O)Nc1cc2cc(-c3ccc(CN4CCCC4)cc3)ccc2n2c(C)nnc12 [TCMDC-136718],% Inhibition,,108.6%
COc1ccc(NC(=O)c2cn(-c3ccc(C(C)(C)C)cc3)nc2C)cc1N1CCN(C)CC1 [TCMDC-138689],% Inhibition,,-23.67%
COc1ccc(CCNc2ccnc3cc(Cl)ccc23)cc1OC [TCMDC-138550],% Inhibition,,-32.91%
CCCCOC(=O)C1=C(C)NC2=C(C(=O)CCC2)C1c1ccc(OC)c(Br)c1 (stereo not shown) [TCMDC-124210],% Inhibition,,-70.69%
CCCCC(O)c1cc(O)c2c(c1)OC(C)(C)CC2C1=CCN(Cc2ccc3ccccc3c2)CC1 (stereo not shown) [TCMDC-131420],% Inhibition,,-23.67%
O=S(=O)(Nc1cccc(CCN2CCC(N3CCCCC3)CC2)c1)c1cccc2cccnc12 [TCMDC-134074],% Inhibition,,50.45%
CC(C)Sc1nc2c(c(=O)n1CCc1ccccc1)C1(CCCCC1)Cc1ccccc1-2 [TCMDC-123894],% Inhibition,,-24.8%
C=CCn1c(Sc2ccc(C#N)c([N+](=O)[O-])c2)nnc1-c1cc(OC)cc(OC)c1 [TCMDC-135590],% Inhibition,,71.82%
N#Cc1ccc(-c2ccc(OCC(O)CN3CCCN(Cc4cccc(O)c4Cl)CC3)cc2)cc1 (stereo not shown) [TCMDC-141431],% Inhibition,,-23.75%
CC(=O)Nc1nc(C(=O)Nc2cccc(-c3ccc(-c4nc5ccccc5[nH]4)cc3)c2)cs1 [TCMDC-137127],% Inhibition,,61.93%
O=C(Nc1cccc(-c2cccc(-c3nc4ccc(F)cc4[nH]3)c2)c1)c1ccncc1 [TCMDC-136959],% Inhibition,,85.81%
CC[C@H](C)CNC(=O)c1cncc(-c2ccc(CN(C)C3CCN(C)CC3)cc2)c1 [TCMDC-134233],% Inhibition,,22.49%
CCN(CC)C(=NCCCCCCN=C(NC(=N)c1ccc(Cl)cc1)N(CC)CC)NC(=N)c1ccc(Cl)cc1 [TCMDC-131806],% Inhibition,,117.9%
COc1cccc(C(=O)Nc2ccc(Nc3nc(C)cc(N(C)C)n3)cc2)c1OC [TCMDC-124719],% Inhibition,,58.09%
CCCCN1Cc2c(n(CC(=O)Nc3ccccc3)c3cc(-c4ccccc4)nn3c2=O)C1=O [TCMDC-125585],% Inhibition,,-0.9231%
C[C@@H](NC(=O)c1nn(-c2ccc(Cl)cc2)c(=O)c2ccccc12)C(C)(C)C [TCMDC-124772],% Inhibition,,-4.584%
Cc1cc(N2CCOCC2)nc2ccc(NC(=O)c3cccc([N+](=O)[O-])c3)cc12 [TCMDC-123601],% Inhibition,,0.6281%
C=C(C)Cn1cc(C2CCN(CCCCNC(=O)c3sc(-c4ccc(Cl)cc4Cl)nc3CO)CC2)c2ccccc21 [TCMDC-138873],% Inhibition,,-30.06%
CC(C)(C)OC(=O)N[C@@H](CS(=O)(=O)CCN=C(N)COCc1ccccc1)C(=O)OC(C)(C)C [TCMDC-138107],% Inhibition,,24.21%
Brc1cnc(NC2=NCCN2)c(Br)c1 [TCMDC-131680],% Inhibition,,12.04%
N#Cc1ccc2c(c1)CCN(CCC1CCC(NC(=O)/C=C/c3cc(Br)cs3)CC1)CC2 (stereo not shown) [TCMDC-139841],% Inhibition,,-33.15%
CCN(CC)CCN(Cc1ccc(-c2ccc(C(F)(F)F)cc2)cc1)C(=O)Cn1c(SCc2ccc(F)cc2)cc(=O)c2ccccc21 [TCMDC-140791],% Inhibition,,99.53%
CCN(CC)CCNC(=O)c1ccc(NC(=O)c2cc(-c3ccncc3)nc3ccccc23)cc1 [TCMDC-124495],% Inhibition,,0.6549%
c1ccc2cc3c(Nc4ccc(N5CCCCC5)cc4)ccnc3cc2c1 [TCMDC-123505],% Inhibition,,-37.48%
COc1cc([N+](=O)[O-])ccc1NC(=O)c1cc(Cl)ccc1O [TCMDC-124051],% Inhibition,,28.26%
CC1N=C(N)N=C(N)N1OCc1cccc2ccccc12 (stereo not drawn) [TCMDC-131595],% Inhibition,,37.89%
Cc1ccc(NC(=O)NC2CCN(c3ccnc4ccccc34)C2)cc1 (stereo not drawn) [TCMDC-133576],% Inhibition,,-20.26%
CCCN1CCN(CCCNC(=O)c2cc3c(-c4ccc(Cl)cc4)nn(C)c3s2)CC1 [TCMDC-124731],% Inhibition,,12.34%
CCN(CCCN1CCCCC1)c1cc(C)nc(Nc2ccc(Cl)c(C(F)(F)F)c2)n1 [TCMDC-132439],% Inhibition,,56.88%
O=S(=O)(Nc1ccc(CCN2CCC(N3CCCCC3)CC2)cc1)c1ccccc1C(F)(F)F [TCMDC-134080],% Inhibition,,79.99%
COc1ccc(C(=O)Nc2cc(Br)c3c(c2)CNCC3)cc1Br [TCMDC-139727],% Inhibition,,19.9%
CC(C)CCNC(=O)c1cc(C(=O)c2cc(F)ccc2O)cn(CCC(C)C)c1=O [TCMDC-124499],% Inhibition,,0.8137%
N#Cc1ccc(-c2ccc(C(=O)NC3CCN(CCN4CCC(c5cn(CCO)c6ccccc56)CC4)CC3)cc2)cc1 [TCMDC-138858],% Inhibition,,-15.2%
O=C(N[C@H]1CCN(Cc2ccc(OC3CCN(Cc4ccccc4)CC3)c(Br)c2)C1)c1ccc(Cl)c(Cl)c1 [TCMDC-140286],% Inhibition,,18.35%
Oc1ccc2ccccc2c1C=NNc1nc(Nc2ccccc2)nc(Nc2ccccc2)n1 [TCMDC-125790],% Inhibition,,78.83%
COc1cc2nc(NCCc3ccccc3)nc(NCc3nccs3)c2cc1OC [TCMDC-135436],% Inhibition,,24.41%
Nc1c(-c2ccc(C(=O)NCCNCc3ccccc3)cc2)cnn1-c1ccc(C(F)(F)F)cc1 [TCMDC-136660],% Inhibition,,12.46%
